Experimental data taken from PubChem BioAssay AID1259415 (National Center for Advancing Translational Sciences (NCATS), 2018).
Among all 410,000 compounds or so, about 18,000 (4.4%) were called active. About 7% were inconclusive and are not listed. This is one part of a sample in which actives are shown more often than they occur. A number with no mark means an inactive call. Cut-off read from the data, not from the text of the source: active = activity change below about -60%; inconclusive = no clear call, values can overlap the other calls; inactive = above about -39%.

Assay: qHTS Assay for inhibitors of the human cytomegalovirus (HCMV)
Details: HFF cells, HCMV-luciferase reporter, 72 h; at 57.5 µM; stronger effect = lower value
Summary of the method: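 HFF cells seeded 16 h at 37C, treated with compounds, infected with luciferase-reporter HCMV at MOI 1 PFU/cell; luciferase read at 72 h post infection, normalized to buffer-only and Salinomycin controls.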
% is set by controls: 0 for no effect and ±100 for the full control effect.

| Compound | activity change, negative = inhibition |
| --- | --- |
| Nc1cc(N)nc(SCC(=O)Nc2cccc(S(=O)(=O)N3CCCCC3)c2)n1 | -9.15% |
| CN(C(=O)COC(=O)CNC(=O)C12CC3CC(CC(C3)C1)C2)c1ccccc1 | 5.66% |
| COc1ccc(NS(=O)(=O)c2ccc(NC(C)=O)cc2)cc1OC | -79.8% (active) |
| Cc1cc2n(n1)C(c1cc(C(C)(C)C)c(O)cc1O)Nc1ccccc1-2 (centres undefined) | -23.1% |
| O=C(NCCN1CCN(C(=O)c2cccc([N+](=O)[O-])c2)CC1)C(=O)NCc1ccc(Cl)cc1 | 27.7% |
| CCOc1ccc(NC(=O)c2cc(C)nc3ccccc23)cc1 | -60.4% (active) |
| CCC(C)NC(=O)Cn1c(=O)n(-c2ccc(Cl)cc2)c(=O)c2c3c(sc21)CCCC3 (centres undefined) | 12.8% |
| Cn1nccc1C(=O)NC1CCCc2c1cnn2-c1ccc(F)cc1F (centres undefined) | -81.5% (active) |
| COC(=O)c1ccc2nc(-c3ccc(Cl)cc3)c(Cc3cccc(F)c3)n2c1 | -17.1% |
| Cc1ccc(C(=O)NC(=S)Nc2ccc(N3CCOCC3)cc2)cc1 | -103% (active) |
| S=c1c2[nH]cnc2ncn1CCSc1ncnc2nc[nH]c12 | -16% |
| CS/C(=C\[N+](=O)[O-])Nc1ccc(C)cc1 | -61.4% (active) |
| COC(=O)C(c1ccccc1)N1CCCCCC1 (centres undefined) | -22.2% |
| Cn1nccc1C(=O)NC1CCCc2c1cnn2-c1ccccc1F (centres undefined) | -80% (active) |
| COc1ccc(Cl)cc1NC(=O)CSc1nc2ccccc2c2nc(-c3ccccc3)nn12 | 11.6% |
| C=CCNC(=S)NNc1ncnc2sc3c(c12)CC(C)(C)OC3 | -105% (active) |
| CCOc1ccc(-c2cc(C)n3nc(C(=O)Nc4ccc(C)c(C)c4)cc3n2)cc1 | -5.97% |
| Cc1ccccc1NC(=O)c1ccc(COc2ccc3c(C)cc(=O)oc3c2)cc1 | 10.2% |
| CC(C)n1ncc2c(C(=O)Nc3ccc(CC#N)cc3)cc(C3CC3)nc21 | 30.4% |
| CC(c1ccccc1)n1c(NCCCn2ccnc2)nc2c1c(=O)[nH]c(=O)n2C (centres undefined) | 97.4% |
| CCOc1ccc(-c2nonc2NC(=O)c2oc3ccc(C)cc3c2C)cc1OCC | 5.37% |
| Cc1ccc2onc(CC(=O)N3CCN(c4ccc(Cl)cc4)CC3)c2c1 | -15.9% |
| COc1cccc(-c2cc(C(=O)Nc3ccc(C)cc3)[nH]n2)c1 | 11.2% |

| Compound | activity change, negative = inhibition |
| --- | --- |
| O=C(Cn1cnc2ccccc2c1=O)Nc1cccc(S(=O)(=O)N2CCCCC2)c1 | 0% |
| O=C(OC1CCCCC1=O)c1cccc(S(=O)(=O)NCc2ccccc2)c1 (centres undefined) | -28.2% |
| Cc1ccccc1CNC(=O)CCc1cn(Cc2ccccc2C)c2ccccc12 | -37.2% |
| Cc1ccc(C)c(S(=O)(=O)c2nnn3c2nc(N2CCOCC2)c2sccc23)c1 | 28.6% |
| CCOC(=O)c1sc(-c2cccc([N+](=O)[O-])c2)cc1N | 0.0939% |
| Cc1ccc(CCNC(=O)c2ccc(CS(=O)(=O)Cc3cccc(C)c3)o2)cc1 | -17.4% |
| CCOC(=O)C1=C(c2ccccc2)N=C2SCC(=O)N2C1c1ccc(O)c(OC)c1 (centres undefined) | 9.04% |
| Cc1ccc(CNC(=O)Cn2c(=O)ccc3cc(S(=O)(=O)N4CCCC4)ccc32)cc1 | -10.3% |
| CC(=O)C(C)n1cnc2scc(-c3ccc(C)cc3)c2c1=O (centres undefined) | -61% (active) |
| CCSc1nnc2c(n1)OC(c1ccc(OCC(=O)O)cc1)Nc1ccccc1-2 (centres undefined) | 33.3% |
| O=C(Nc1ccc(-c2nc3cc(NC(=O)c4ccccc4Cl)ccc3o2)cc1)c1ccccc1Cl | -35.6% |
| O=C1CCCc2cc(S(=O)(=O)N3CCCC(C(=O)NCc4ccccc4)C3)ccc2N1 (centres undefined) | -3.71% |
| O=c1cc(O)c(-c2cccc(C(F)(F)F)c2)c(Cl)[nH]1 | -14.8% |
| CCOc1cc(C(=O)N2CCc3cc(OC)c(OC)cc3C2)ccc1OC(F)F | -71.6% (active) |
| CCOC(=O)c1oc2c(CN3CCN(C)CC3)c(O)ccc2c(=O)c1-c1ccc(Br)cc1 | -37.4% |
| N#Cc1ccccc1Cn1cnc2nc3c(cc2c1=O)CCCC3 | 21.2% |
| Cc1ccc(C(=O)NC23CC4CC(CC(C4)C2)C3)c(Cl)c1 | 20.9% |
| CCOc1ccccc1N(CC(=O)NC1CCCCC1)C(=O)CCCC(=O)Nc1ccccn1 | -7.08% |
| Cc1nc(Nc2ccc(S(=O)(=O)N3CCCC3)cc2)c2nnn(Cc3ccccc3)c2n1 | -1% |
| CSc1ncnc2c1ncn2CCCNCc1ccco1 | 11.8% |
| Cc1ccc(-c2nc(Cn3c(=O)cc(-c4ccccc4)c4c(C)nn(C)c43)c(C)o2)cc1 | -9.59% |
| CC(C)c1nnc(NC(=O)COC(=O)/C=C/c2ccc([N+](=O)[O-])cc2)s1 | 28.8% |
| CCOC(=O)N1CCc2c(sc3c2c(=O)n(Cc2ccccc2)c(=O)n3CC(=O)Nc2cccc(C)c2)C1 | -9.95% |

| Compound | activity change, negative = inhibition |
| --- | --- |
| COc1ccc(Cn2c(C(=O)O)c(CNCc3cccc(OC)c3)c3ccc(C)cc32)cc1 | -106% (active) |
| Cc1cccc(C(=O)Nc2ccc(-c3nc4ncccc4o3)cc2C)c1 | 24.6% |
| Cc1ccc(-c2nn(CCC(=O)Nc3ccc(Cl)c(Cl)c3)c(=O)c3ccccc23)cc1 | -16.5% |
| CCOc1ccccc1NC(=O)CSc1ncc(S(=O)(=O)c2ccc(C(C)(C)C)cc2)c(=O)[nH]1 | -2.52% |
| Cc1ccc2c(c1)C(O)(CC(=O)c1cccc(-n3cccc3)c1)C(=O)N2 (centres undefined) | -9.59% |
| Cc1ccc(-n2nc(C)c3c(C)cc(=O)n(CC(=O)Nc4ccc(C(C)C)cc4)c32)cc1 | 11% |
| COc1ccc(CC(=O)Nc2ccc(-c3nc4ccccc4s3)c(C)c2)cc1 | 52.5% |
| Cc1ccc(C)c(CNC(=O)c2cc3ccccn3n2)c1 | 7.66% |
| CN(C)CC1Oc2ccccc2OC1(O)c1ccccc1 (centres undefined) | -104% (active) |
| O=C(NCc1ccncc1)C(=O)NCc1ccco1 | -17.8% |
| CCC(=O)c1ccc(OCC(O)Cn2nc(C)c(C(C)=O)c2C)cc1 (centres undefined) | -74.9% (active) |
| Cc1ccc(Nc2c3c(nc4ccccc24)CCC3)cc1 | -74.2% (active) |
| CCc1ccc(NC(=O)c2cc(S(=O)(=O)N3CCCC(C)C3)cn2C)cc1 (centres undefined) | -13.1% |
| CCN1CCN(Cc2c(O)ccc3oc(C)c(C(=O)Nc4ccc(C)cc4C)c23)CC1 | -4.07% |
| COc1ccc(-c2c(C)nn3c(N4CCC(C(=O)NCCC(C)C)CC4)cc(C)nc23)cc1OC | 1.6% |
| CCOc1ccccc1NC(=O)CCn1cnnn1 | -4.13% |
| C#CCN(C[C@@H]1[C@@H](OC(=O)NC2CC2)[C@@H](OC(=O)NC2CC2)Cn2c(=O)ccc(=O)n21)S(=O)(=O)c1ccc(C)cc1 | -96.3% (active) |
| CCNC(=O)C1(C)CCCN1C(=O)c1ccc(N(C)C)cc1 (centres undefined) | -8.81% |
| Cc1nc(SCC(=O)Nc2ccc(C(=O)O)cc2)n[nH]1 | -2.57% |
| COc1ccc(CCNC(=O)CCCCn2c(=O)c3ccccc3n(Cc3ccccc3)c2=O)cc1OC | -9.1% |
| CCOCCCNC(=O)c1c(NC(=O)Cc2coc3c(C)c(C)ccc23)sc2c1CCC2 | -19.7% |
| Cc1ccccc1CS(=O)(=O)CC1Nc2ccc(C(=O)NCc3ccc(Cl)cc3)cc2NC1=O (centres undefined) | 2.23% |
| CCCc1ccc(-c2c(C)sc(NC(=O)c3ccnn3C)c2C#N)cc1 | -97.3% (active) |

| Compound | activity change, negative = inhibition |
| --- | --- |
| COC(=O)c1cnc(Nc2cc(C)ccc2OC)c2ccccc12 | -31.5% |
| CN1CCC(N(C)C(=O)c2ccc(Cl)c(S(=O)(=O)Nc3ccc(Cl)cc3)c2)CC1 | -3.23% |
| COc1ccc(CCCNC(=O)C2Cc3c(-c4cccc(C(N)=O)c4)ccnc3O2)cc1 (centres undefined) | -20.5% |
| COc1cccc(CNc2ncc(-c3ccccc3)n2C)c1 | 34.7% |
| COc1ccc(CCNC(=O)COC(=O)Cc2ccccc2F)cc1 | 3.43% |
| O=C1C=C(c2ccnc3cc(Cl)ccc23)C[C@@H](c2ccc3c(c2)OCO3)C1 | -66.7% (active) |
| OCc1cnc(SCc2ccc(F)cc2)n1Cc1ccc(F)cc1 | -26.3% |
| Cn1c(=O)c2c(SCC(=O)N3CCc4ccccc43)nc(-c3ccc(Cl)cc3)nc2n(C)c1=O | 17.9% |
| C[C@@H]1CCCCO[C@H](CN(C)Cc2ccccc2)[C@@H](C)CN([C@H](C)CO)C(=O)c2cc(NS(=O)(=O)c3ccc(Cl)cc3)ccc2O1 | -31.2% |
| Cc1ccc2nsnc2c1S(=O)(=O)N1CCCC1C(=O)O (centres undefined) | -8.96% |
| Cc1nnsc1C(=O)N/N=C/c1cccc(C(F)(F)F)c1 | -22.9% |
| COc1ccc(N2CCN(C(=O)c3c(C)oc4nc(C)nc(N5CCCC5)c34)CC2)cc1 | 18.7% |
| COc1cccc(NC(=O)N(Cc2cn(C)c3ccccc23)C2CCCCCC2)c1 | -105% (active) |
| O=C(c1ccco1)N(Cc1nc2ccccc2c(=O)[nH]1)C1CCCC1 | -0.921% |
| CCn1c(C(C)NC(=O)c2ccc(C)cc2)n[nH]c1=S (centres undefined) | 12.4% |
| COc1ccc(-c2cc(=O)oc3cc(OCC(=O)N(C)C4CCS(=O)(=O)C4)ccc23)cc1 (centres undefined) | 4.48% |
| O=C(C1CCN(S(=O)(=O)c2cccs2)CC1)N1CCCCCC1 | -4.69% |
| Cc1cccc(CS(=O)(=O)c2ncc(Cl)c(C(=O)Nc3ccc(F)cc3)n2)c1 | -110% (active) |
| COc1ccc(S(=O)(=O)N2CCCCC2c2cc(C(=O)NCc3ccc(F)cc3)no2)cc1 (centres undefined) | -15% |
| CCN(CCCNC(=O)Cn1ncc2c3ccccc3n(C)c2c1=O)Cc1ccccc1 | -7.87% |
